Sampled rows, rich in hits. Any-hit rate of the full collection: about 10%.
G9a inh = qHTS Assay for Inhibitors of Histone Lysine Methyltransferase G9a; Histone-lysine N-methyltransferase EHMT2 (Homo sapiens), Q96KQ7; G9a H3K9 monomethylation, AlphaScreen, 2 h; Potency, µM (highest dose often 102 µM), usual class: inhibitors; 350,000 compounds, 8.8% hits; AID 504332, 2011; also: nearly all actives have a fitted effect of over 75% in size
Target sequence (Q96KQ7 913-1193 limits assumed): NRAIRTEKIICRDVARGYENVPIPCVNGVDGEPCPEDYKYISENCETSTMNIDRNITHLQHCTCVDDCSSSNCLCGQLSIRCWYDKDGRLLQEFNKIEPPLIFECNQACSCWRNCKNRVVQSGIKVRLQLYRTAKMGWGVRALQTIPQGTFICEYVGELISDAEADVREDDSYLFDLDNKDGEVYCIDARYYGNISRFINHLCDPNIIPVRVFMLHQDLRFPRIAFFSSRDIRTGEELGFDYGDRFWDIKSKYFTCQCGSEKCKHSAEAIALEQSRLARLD
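Using a bead-based AlphaScreen, monomethylated H3K9 product from 2 h room-temperature reactions (G9a 20 nM, peptide 500 nM, SAM 20 uM) was detected with 0.5 ug/mL rabbit anti-H3K9me1 antibody.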
GLS inhibitor = qHTS for Inhibitors of Glutaminase (GLS); 410,000 compounds, 0.21% hits; Potency, µM (top dose mostly 45.5 µM), most hits filed as inhibitors; GLS enzymatic activity, qHTS titration; AID 624170, 2012; Glutaminase kidney isoform, mitochondrial (Homo sapiens), O94925
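Two-point fluorescence kinetic (t0, 30 min RT) for hKGA; glutamate detected via glutamate oxidase–HRP–Amplex Red. Substrate: 1 mM L-glutamine solution; buffer 45 mM KH2PO4, pH 8.2.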
BAZ2B block = qHTS Assay for Inhibitors of BAZ2B; 360,000 compounds, 4.4% hits; AlphaScreen BAZ2B-H3K14Ac peptide displacement; Potency, µM (series often up to 114 µM), usual class: inhibitors; AID 504333, 2011; also: nearly all actives have a fitted effect of over 60% in size
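AlphaScreen displacement: compounds (up to 110uM) incubated 30 min at room temperature with a preformed 50 nM BAZ2B/50 nM biotinylated H3K14Ac peptide complex in PBS pH 7.4 with Tween-20. Donor and acceptor beads at 10 ug/mL final added, 20 min light-protected before reading.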
JMJD2A Tudor = qHTS Assay for Inhibitors of JMJD2A-Tudor Domain | AlphaScreen JMJD2A-Tudor / H3K4me3 peptide binding | Potency, µM (top dose mostly 114 µM), actives largely listed as inhibitors | 390,000 compounds, 4.4% hits; also: nearly all actives have a fitted effect of over 50% in size
HP1b binding inh = HTS for Inhibitors of HP1-beta Chromodomain Interactions with Methylated Histone Tails. AlphaScreen HP1-beta / biotin-H3K9me3 peptide binding. Potency, µM (top dose mostly 114 µM), actives largely listed as inhibitors. 390,000 compounds, 0.56% hits. AID 540317, 2011; also: nearly all actives have a fitted effect of over 70% in size
Target sequence (P83916 whole entry, looked up): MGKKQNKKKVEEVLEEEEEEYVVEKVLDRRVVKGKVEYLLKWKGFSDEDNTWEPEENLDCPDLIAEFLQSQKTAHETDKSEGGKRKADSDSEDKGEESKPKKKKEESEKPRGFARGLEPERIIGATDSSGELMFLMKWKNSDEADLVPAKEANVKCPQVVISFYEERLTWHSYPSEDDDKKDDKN
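Compound inhibition of the preformed complex between 50 nM HP1-beta and 50 nM biotinylated H3K9me3 peptide was read by AlphaScreen. Buffer was PBS pH 7.4 with 0.01% Tween-20. Incubations ran 30 min at room temperature, with 10 ug/mL donor/acceptor beads.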
L3MBTL1 inh = qHTS Assay for the Inhibitors of L3MBTL1; Lethal(3)malignant brain tumor-like protein 1 (Homo sapiens), Q9Y468; Potency, µM (titrated, usually from 57.1 µM), most hits filed as inhibitors; AlphaScreen L3MBTL1–H3K9me1 peptide binding; 230,000 compounds, 0.66% hits; also: nearly all actives have a fitted effect of over 60% in size
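AlphaScreen assay: L3MBTL1 (50 nM final) was preincubated 30 min at room temperature with biotinylated H3(1-15)K9me1 peptide (75 nM final), then 30 min with library compounds; streptavidin donor and nickel chelate acceptor beads (10 ug/mL final) added, 30 min dark.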
Hits are given with their value; – = inactive; ? = inconclusive; · = not tested or not shown; [ ] = another dose, or the depositor's remark. Calls follow the shape of the dose curve; as a rule, active = well fitted curve in the direction sought with a large enough effect; inconclusive = small, poorly fitted or top-dose-only effect, or another doubt; inactive = no such curve, though single readings can be large; an effect the other way counts as inactive or inconclusive.

SMILES | G9a inh | GLS inhibitor | BAZ2B block | JMJD2A Tudor | HP1b binding inh | L3MBTL1 inh
Cc1cc(N(C)C)ccc1N=Nc1ccc2ncccc2c1 | –[2.33 µM] | – | 3.2µM | 6.3µM | 8.9µM | 8.9µM
O=C(COc1ccc(Cl)cc1)Nc1ncc([N+](=O)[O-])s1 | ? | – | – | – | – | –
O=S(=O)(Nc1ccc(-c2ccc(N3CCCCCC3)nn2)cc1)c1ccc(C(F)(F)F)cc1 | – | – | – | – | – | ·
O=C(O/N=C\c1ccc(N2CCCCC2)c([N+](=O)[O-])c1)c1c(F)cccc1F | 14µM | – | ? | ? | ? | ?
OCCN(Cc1ccccc1)Cc1ccccc1F | 2.51µM | – | 25.1µM | 1.78µM | 44.7µM | –[11.4 µM]
O=C(O)CC1Sc2nnc(COc3ccc(Cl)cc3)n2N=C1c1ccccc1 (stereo not given) | 25µM | – | – | – | – | ·
COc1ccc([N+](=O)[O-])cc1/C=N/NC(=O)/C(=C\c1cccs1)NC(=O)c1ccccc1 | 89µM | – | – | – | – | –
Cc1cccc(C(=O)NCC(c2cccs2)N2CCOCC2)c1 (stereo not given) | 7.9µM | – | – | – | – | –
CCN(Cc1ccccc1)C(=O)c1cnn(-c2ccc(F)cc2)c1-n1cccc1 | ? | – | – | – | – | ·
CC(=O)NS(=O)(=O)c1ccc(NC(=O)/C=C/c2ccc(C)o2)cc1 | 22µM | – | – | 35µM | ? | ?
O=C(NC(=S)NNC(=O)c1cnccn1)c1ccc(Cl)cc1 | 50µM | – | 3.2µM | 22µM | – | ·
Cc1ccc(C(=O)Nc2ccc(N3CCCC3)cc2)c(C)c1 | · | – | ? | 50µM | ? | –
COc1ccc(NC2CCCN(C(=O)c3ccccc3C(F)(F)F)C2)cc1 (stereo not given) | 40µM | – | ? | – | – | ·
O=C(O)c1cccnc1SCc1cn2cc(Br)ccc2n1 | 50.1µM | – | ? | –[11.4 µM] | – | –
C/C(=N\NC(=O)c1cccnc1)c1ccc(OC2OCCOC2Oc2ccc(/C(C)=N/NC(=O)c3cccnc3)cc2)cc1 (stereo not given) | – | ? | – | 14µM | ? | –
O=C(Cc1ccccc1)Nc1c(C(=O)Nc2ccccc2F)oc2ccccc12 | – | – | – | – | – | ·
CC(=O)Nc1cc(C(=O)N2CCOCC2)ccc1S(=O)(=O)c1ccc(C)cc1 | –[0.501 µM] | – | – | – | – | –
COc1cc(/C=C2/C(=O)NN(c3cccc(C)c3)C2=O)cc([N+](=O)[O-])c1O | 35.5µM | – | 39.8µM | 56.2µM | ? | ?
Cc1ccccc1NC(=S)C1=C(O)c2sccc2N(C)S1(=O)=O | 22µM | – | ? | ? | – | ·
CC(C)(C)C(=O)OCOP(=O)(COCCn1cnc2c(N)ncnc21)OCOC(=O)C(C)(C)C | 6.3µM | – | · | · | · | ·
COc1ccccc1NCc1nnc2n1CCCCC2 | – | – | – | – | – | ·
CCc1ccc(CNC(=O)C2CCCN(c3nn4cc(-c5ccc(F)cc5)nc4s3)C2)cc1 (stereo not given) | – | – | – | – | – | ·
Oc1cccnc1CN1CCOCC1 | · | – | · | 7.9µM | – | ·
Cc1noc(C)c1-c1ccc2ncnc(NCc3cc(F)cc(F)c3)c2c1 | · | · | · | – | · | ·
COc1cccc(C2CC(=O)Nc3cc4c(cc32)OCCO4)c1OC (stereo not given) | – | – | – | – | – | ·
SMILES | G9a inh | GLS inhibitor | BAZ2B block | JMJD2A Tudor | HP1b binding inh | L3MBTL1 inh
Cc1cc(C)nc(SCc2ccc(Cl)cc2)n1 | – | – | – | – | – | –
Cc1cccc(C)c1Nc1c(-c2ccccn2)nc2c(C)cccn12 | – | – | ? | 10µM | – | ·
Cc1ccc(/C=C/C(=O)Nc2cccc(S(=O)(=O)N3CCOCC3)c2)o1 | 8.91µM | – | – | – | 50.1µM | –
Cc1ccc(N2C(=O)C(Cl)=C(Nc3c(C)n(C)n(-c4ccccc4)c3=O)C2=O)cc1 | 5.01µM | – | – | – | – | –
O=C(NCc1ccccc1Cl)c1nnc(Cc2cccc(F)c2)o1 | – | – | – | – | – | ·
O=C(c1ccco1)N1CCN(c2ncnc3scc(-c4ccccc4)c23)CC1 | – | – | – | – | – | ·
C=C[C@@]1(C)C[C@H](OC(=O)CSC(C)(C)CNC(=O)[C@@H](N)C(C)C)[C@@]2(C)C(C)CC[C@@]3(CCC(=O)[C@@H]32)[C@H](C)[C@H]1O (stereo not given in full) | –[12.7 µM] | – | · | · | · | ·
Cc1cccc(NC(=O)CN2C(=O)C3CC=CCC3C2=O)c1C (stereo not given) | · | – | · | · | · | ·
Cc1ccc(S(=O)(=O)c2nc(S(C)(=O)=O)sc2N2CCC(C)CC2)cc1 | 35µM | – | – | – | – | ·
C/C=C1\COC(C(=O)NCc2cccc(OC)c2OC)(C(F)(F)F)C=C1C=C(C)C (stereo not given) | · | · | · | – | – | ·
CCOc1ccc(-c2nc(=S)[nH][nH]2)cc1 | 1.4µM | – | – | 7.1µM | – | –
CN1CCc2nc3sc(C(=O)Nc4c(F)cccc4F)c(N)c3cc2C1 | 16µM | – | – | – | – | ·
COc1ccc(N=NC2=C(O)CC(C)(C)CC2=O)cc1 | · | – | ? | – | – | –
COc1cccc(NC(=O)c2cn(C3CCCCC3)c(=O)c3c2c2ccccc2n3C)c1 | – | – | – | – | – | ·
Cc1ccc(C(=O)NCc2ccc(F)cc2)cc1NC(=O)c1nsc2ccccc12 | – | – | – | – | – | ·
CC(C)OCCCn1c(-c2ccc(Br)cc2)c[nH]c1=S | 3.5µM | – | ? | ? | – | –
COc1ccccc1N1CCN(c2nc(C)nc3c2oc2ccccc23)CC1 | 39.8µM | – | 50.1µM | 44.7µM | – | –
C#CCOCCOCCOCCNc1nc(N2CCN(C(=O)Cn3cc(CCCCN)nn3)CC2)nc(N2CCN(C(=O)[C@H](Cc3ccc(O)cc3)n3cc(CCO)nn3)CC2)n1 | · | – | · | – | – | ·
N#CCCN(C(=O)COC(=O)C12CC3CC(CC(O)(C3)C1)C2)c1ccc(F)cc1 | 1.4µM | – | – | – | – | –
CN1CCCN(S(=O)(=O)c2cccc(Cl)c2Cl)CC1 | 44.7µM | – | – | – | – | –
Cc1oc2ccc(O)c(CN3CCN(C)CC3)c2c1C(=O)Nc1ccc(C(C)C)cc1 | – | – | – | – | – | ·

Assay outcomes from PubChem.
